# PubChem BioAssay (Tox21)
# Records with an inconclusive call do not appear. A number with no mark means an inactive call. Calls come from the whole dose curve; as a rule, active = well fitted activation curve with a large enough effect in the repeat runs; inconclusive = weak or mixed curves; inactive = flat fitted curve, though single readings scatter.
# Assay: Caspase-3/7 induction in HepG2 cells by small molecules, qHTS assay (AID 1346978); note: nearly all actives have a fitted effect of over 15% in size
# Conditions: HepG2 caspase-3/7 activation, Caspase-Glo luminescence, 17 h; series mostly up to 92.4 µM; caspase activation: at the top concentration
# Excerpt: National Center for Advancing Translational Sciences [NCATS] NIH Chemical Genomics Center [NCGC] U.S. Environmental Protection Agency [EPA] National Institutes of Environmental Health Sciences [NIEHS] National Toxicology Program [NTP] Assay overview: Apoptosis is a process of programmed cell death and plays a central role in the development of multicellular organisms. It is a highly regulated process and induces cell death by activating caspases, which are the members of cysteine aspartic acid-specific protease (caspase) family. Caspases involved in apoptosis are classified by their mechanism of action as initiator caspases (caspase-2, -8, -9 and -10) and executioner caspases (caspase-3, -6, and -7). Inhibition of apoptosis results in number of cancers, autoimmune diseases, inflammatory diseases and viral infection. To identify small molecule compounds that induce apoptosis, a homogeneous, luminescent Caspase-Glo 3/7 assay was used. Wild type HepG2 cells were used to screen Tox21 libraries for identifying caspase-3/7 activity inducers.
# Assay Protocol Summary: HepG2 cells were dispensed at 2,000 per well in 5uL of culture medium into white solid bottom 1536-well plates (Corning Life Sciences, Corning, NY) using a Multidrop Combi (Thermo Scientific, Waltham, MA) dispenser. The assay plates were incubated at 37 C and 5% CO2 for 5hr, and then 23nL of compounds dissolved in DMSO and positive control were transferred using a Pintool station (Wako, San Diego, CA). The assay plates were incubated at 37C and 5% CO2 for 17hr. For caspase-3/7 activity read, 4uL of Caspase-Glo 3/7 reagent (Promega Corporation, Madison, WI) was added to each well of the assay plates using Flying Reagent Dispenser (FRD, Aurora Discovery, San Diego, CA) and incubated the assay plates at room temperature for 30min. The luminescence signal was quantified using a ViewLux plate reader (Perkin Elmer, Shelton, CT).
# % is set by controls: 0 for no effect and ±100 for the full control effect.
row,Compound,caspase activation
1,CS(=O)(=O)c1cc(C(F)(F)F)ccc1C(=O)c1cnoc1C1CC1,-0.619%
2,O=C(Nc1ccccc1)c1ccccc1I,-0.336%
3,C=CC1CC=CCC1 (stereo not given),1.7%
4,N#CC(O)c1ccccc1 (stereo not given),0.567%
5,CC1(C(=O)Nc2ccc(O)c(Cl)c2Cl)CCCCC1,2.51%
6,C[C@@H]1CN(C2CCC(C#N)(c3ccc(F)cc3)CC2)CC[C@]1(C(=O)O)c1ccccc1 (stereo not given in full),-0.422% [at 42.5 µM]
7,CCOC(=O)/C=C(C)/C=C/C[C@@H](C)CCCC(C)C,2.79%
8,CCCCOP(=O)(O)OCCCC,-0.902%
9,COC(=O)COc1ccc(Cl)cc1Cl,1.23%
10,COc1cc(OC)nc(NC(=O)NS(=O)(=O)c2ncccc2OCC(F)(F)F)n1,0.515%
11,COP(=S)(OC)Oc1ccc(S(N)(=O)=O)cc1,5.72% [at 42.5 µM]
12,CCC(Cl)[N+](=O)[O-] (stereo not given),1.28%
13,N#CCNCC#N,-1.46%
14,CC(Cl)(Cl)[N+](=O)[O-],0.0382%
15,CCN(CC)CCOC(=O)C(C)(c1ccccc1)c1ccccc1,0.634% [at 42.5 µM]
16,O=[N+]([O-])c1ccc2c3c(cccc13)CC2,-0.169%
17,COC(=O)C(c1ccccc1)C1CCCCN1 (stereo not given),0.249%
18,CN1CCN(C(=O)O[C@H]2c3nccnc3C(=O)N2c2ccc(Cl)cn2)CC1,-0.97% [at 42.5 µM]
19,Cc1ncc(CNC(=O)N(CCCl)N=O)c(N)n1,0.0364% [at 42.5 µM]
20,N#Cc1ccncc1,2.14%

row,Compound,caspase activation
1,ClC(Br)Br,0.551%
2,CC(C)NCC(O)c1ccc(N)c(C#N)c1 (stereo not given),0.0201% [at 42.5 µM]
3,C[N+](C)=CCl,0.59%
4,CCCCN(CCCCO)N=O,0.211%
5,CNC(=O)Oc1ccccc1C1OCCO1,0.0024%
6,CCOP(=S)(OCC)SCSc1ccc(Cl)cc1,0.407%
7,CN1CCC(O)(c2ccc(F)cc2)C(C(=O)c2ccc(F)cc2)C1 (stereo not given),-0.647% [at 42.5 µM]
8,C#CCN1C(=O)COc2cc(F)c(N3C(=O)C4=C(CCCC4)C3=O)cc21,-4.17%
9,CC(COc1ccc(Oc2ccccc2)cc1)Oc1ccccn1 (stereo not given),-1.19%
10,CNC(=O)Oc1cccc(C(C)C)c1,-1.5%
11,Nc1cc2c3c(c1)C(c1ccccc1)=N[C@@H](NC(=O)c1cccnc1)C(=O)N3CC2,3.43%
12,N#CCBr,-0.839%
13,c1cc2c(c(N3CCNCC3)c1)OCCO2,-1.29% [at 42.5 µM]
14,CNCC(=O)c1ccc(O)c(O)c1,0.532% [at 42.5 µM]
15,CC(C)CP(=S)(S)CC(C)C,0.507%
16,COc1cc(OC)nc(Sc2cccc(Cl)c2C(=O)O)n1,0.299%
17,O=NN1CCCCC1,0.987%
18,CCSC(=O)N(CC)C1CCCCC1,1.2%
19,Fc1cc(Br)ccc1CBr,-1.97% [at 42.5 µM]
20,OC(Cn1cncn1)(c1ccc(F)cc1)c1ccccc1F (stereo not given),-1.19%
